Screening results: PubChem, ICCB-Longwood Screening Facility, Harvard Medical School
A selection: hits, their analogues and other compounds. The true share with any hit is near 1.5%.
Mtb MenB inh: Mtb MenB enzyme inhibition; MenB enzyme assay, absorbance read-out; P9WNP5; AID 540299; hit rate 0.43% among 100,000; inhibition, % (no concentration beside the values); in the data active = inhibition above about 21%, passing the limit was not always enough
PV pol inh: poliovirus RNA polymerase inhibition. hit rate 0.66% among 150,000. P03300. % elongation, % (compound at 16.7 µg/mL). poliovirus polymerase elongation, fluorescence polarization; stronger effect = lower value; in the data active = % elongation below about 90%
Target sequence (P03300 1749-2209 limits assumed): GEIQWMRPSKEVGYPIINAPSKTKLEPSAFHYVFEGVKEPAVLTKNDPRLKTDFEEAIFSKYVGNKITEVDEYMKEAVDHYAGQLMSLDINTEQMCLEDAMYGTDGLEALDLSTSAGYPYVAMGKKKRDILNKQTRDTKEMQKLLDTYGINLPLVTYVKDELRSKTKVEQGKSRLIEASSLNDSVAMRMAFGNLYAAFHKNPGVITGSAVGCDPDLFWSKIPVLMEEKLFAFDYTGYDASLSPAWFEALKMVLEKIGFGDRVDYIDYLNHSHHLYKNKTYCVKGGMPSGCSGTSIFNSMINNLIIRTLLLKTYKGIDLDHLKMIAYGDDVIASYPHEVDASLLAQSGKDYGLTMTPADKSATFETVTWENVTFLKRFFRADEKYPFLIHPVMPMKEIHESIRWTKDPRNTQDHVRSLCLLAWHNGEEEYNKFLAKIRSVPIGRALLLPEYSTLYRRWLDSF
AID504770: E. coli YBA685 growth inhibition, screen for V. cholerae RctB inhibitors. E. coli YBA685 rctB-dependent plasmid, OD600 growth, 3 h; stronger effect = lower value. z-score (concentration not given with the values). hit rate 0.27% among 130,000. AID 504770; in the data active = z-score below about -2, passing the limit was not always enough
Mtb MbtI inh: inhibitors of Mycobacterium tuberculosis siderophore enzyme MbtI; purified MbtI enzyme, fluorescence intensity read-out; inhibition, % (test concentration not listed); hit rate 0.89% among 100,000; in the data active = inhibition mostly above about 56%, no sharp cut-off; inactive = mostly below about 77%
* = called active by the depositor; i = inactive; x = not tested or not shown.

SMILES	Mtb MenB inh	PV pol inh	AID504770	Mtb MbtI inh
Cc1nnsc1-c1nc(-c2ccc(Cl)s2)cs1	8.1	102.0	0.25	-10.9
CC1CCN(C(=O)c2cc3nc(-c4ccco4)cc(C(F)(F)F)n3n2)C(C)C1 (stereo not given)	-29.7	105.0	0.7	1.1
Cc1cc(C)c(CO)c(C)c1CO	-26.4	102.0	1.35	3.7
FC(F)Oc1ccc(NC(=S)NNc2nc3ccccc3[nH]2)cc1	0.7	44.0*	0.6	95.5
Cc1nn(CCC#N)c2c1P(=S)(N1c3ccccc3CC1C)/C(=C1\N(C)c3ccccc3C1(C)C)C=N2 (stereo not given)	-60.4	98.0	1.9	57.2*
CCC(C)n1c(=O)[nH]c2c1c(=O)n(C)c(=O)n2C (stereo not given)	x	x	-0.95	-3.8
CCOC(=O)c1cn(CC)c2cc(N3CCCC3)c(F)cc2c1=O	4.0	104.0	0	-2.4
O=C(NCCc1ccc(O)c(O)c1)C(F)(F)F	x	101.0	0.6	84.9*
Cc1ccc(C(=O)OCC(=O)N(C)c2ccccc2)s1	x	101.0	-0.15	-2.0
O=C(Nc1ccccc1)c1nnn(Cc2ccccc2)c1NC(=O)C(F)(F)F	-14.4	89.0*	-1.1	x
CC1(C)C=Cc2cc(OCC(=O)O)ccc2O1	6.0	101.0	-0.65	-12.9
CCn1cc(C(=O)O)c(=O)c2cc(Cl)ccc21	x	x	0.25	x
CNC(=O)C1C2C=CC3(O2)C1C(=O)N(C1CC1)C3C(=O)NCc1ccc(OC)cc1 (stereo not given)	47.9*	102.0	-0.45	-4.3
O=C(Sc1nnc(-c2ccco2)n1-c1ccccc1)c1c(F)cccc1F	-17.3	106.0	-0.8	-8.8
CC(/C=C/c1ccccc1)=N\NC(N)=S	-121.0	103.0	-0.45	91.2*
Cc1cc(=S)nc(C(C)C)[nH]1	-52.7	100.0	-3.55	90.7*
CCc1ccccc1Nc1nc(-c2c(C)nc3sccn23)cs1	-5.5	101.0	2.1	49.2
Cc1noc(C)c1CSc1ncccc1C(=O)N(C)c1ccc2ccccc2c1	-28.1	106.0	-0.35	-8.1
O=C(/C=C/c1ccccc1)ON1C(=O)CCC1=O	-14.2	35.0*	0.65	x
COc1ccc(OCCSc2nc3ccccc3n2CC(=O)N2CCOCC2)cc1	x	107.0	x	x
CC1CCN(C(=S)c2ccc(O)cc2)CC1	-11.8	100.0	-1	98.5*
O=C(NCc1ccccc1)NC(=O)c1ccccc1I	-23.9	100.0	0.05	-27.6
C=CCn1c(C2COc3ccccc3O2)n[nH]c1=S (stereo not given)	-22.4	100.0	0.65	97.8*
CCN=C1SC(CC(=O)Nc2sc3c(c2C(=O)OCC)CCCC3)C(=O)N1CC (stereo not given)	-20.4	102.0	-0.4	-1.8
CCCCSC1=NS(=O)(=O)c2ccccc2N1CCCC	-12.7	99.0	0.25	-13.2
SMILES	Mtb MenB inh	PV pol inh	AID504770	Mtb MbtI inh
C=CCn1c(SCC(=O)/C(C#N)=C2\Sc3ccccc3N2C)nc2ccccc2c1=O	-0.4	115.0	0	-2.1
CNC(=S)NNc1ncc(C(F)(F)F)cc1Cl	-3.7	101.0	-0.25	24.2
O=C(CSc1nc2ccccc2c(=O)n1-c1ccccc1)NCCCN1CCOCC1	-9.3	104.0	-1.9	1.1
CN(C)c1ccc(NC(=O)Cn2c(SCc3ccccc3F)nc3cccnc32)cc1	x	19.0*	x	x
CNC(=O)c1ccccc1-c1nc(-c2ccccc2OC)no1	-19.5	101.0	-0.3	-5.3
O=C(/C=C/S(=O)(=O)c1ccc(Br)cc1)c1ccc(F)cc1	x	x	-1.85	x
O=C(O)c1cn(-c2ccc(F)cc2)c2cc(N3CCNCC3)c(F)cc2c1=O	-4.4	99.0	-3.55*	1.9
Cc1c(Cl)sn(-c2ccc(Cl)cc2)c1=O	7.0	101.0	-5.75*	100.6*
Brc1ccccc1C=Nc1cccc2cnccc12	x	81.0*	2.1	3.4
CC(=O)c1ccc(NC(=O)C2=CC(c3ccc4c(c3)OCO4)=NS(=O)(=O)N2C)cc1	x	108.0	x	x
N#CC1=C(SCc2ccccc2)SC(CO)NC1=O (stereo not given)	38.3*	100.0	0.5	10.9
Cn1nc(-c2ccc(F)cc2)nc2c(=O)n(C)c(=O)nc1-2	-17.0	36.0*	-0.5	31.4
COC(=O)Cn1cnc2c(cnn2-c2ccccc2)c1=O	x	x	-0.35	x
COc1ccccc1N1C(=O)NC(=O)/C(=C\C=C\c2ccco2)C1=O	-183.2	99.0	-0.6	72.8*
c1ccc(-c2nc(NC3CCCCC3)s[n+]2-c2ccccc2)cc1	x	100.0	0.6	90.9*
COc1cccc2c(CCN)c[nH]c12	5.8	89.0*	0.35	x
O=C1CCC(C(=O)O)CC1	-50.0	107.0	1.55	-6.9
CCC(=O)C1=C(c2ccc(F)cc2)N(C(=O)CC)n2cnnc2S1	x	86.0*	x	x
O=c1ccc(-c2ccc(S(=O)(=O)NCC3CCN(CCc4cccs4)CC3)s2)n[nH]1	-15.3	102.0	0.2	-19.4
